Molecules are shown by their SMILES. Screen size: about 220,000 compounds; about 2,000 (0.91%) were called active. Another 2% or so got no clear call; they are omitted. Rule as the data show it: inconclusive = inhibition above about 80% without an active follow-up result; inactive = below that; test concentration not stated here. The list is a sample of the results. Entries with a potency or affinity are not part of this list.

Broadly, the inhibition is the change of the read-out against control, counted positive when it falls.

A short description of the test: M. tuberculosis H37Rv growth inhibitors, H37Rv strain (AID 1626).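 Also: bacteria incubated seven days before Alamar blue readout; 0% = bacteria only wells and 100% = bacteria with antibiotic wells.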 Conditions: stronger effect = higher value, concentration not given here.
On to `C/C(=N/NC(=O)CNC(=O)CCc1ccccc1)c1ccc(Cl)cc1`, for which the inhibition was -2.99% (inactive).
As for `O=C(Oc1ccccc1)c1c(Cl)cccc1P(=O)(O)O`, the figure is -3.52% (inactive); as for `CCCc1nnc(-c2cc(OC)c(OC)c(OC)c2)o1`, 0.88% (inactive); as for `Nc1nnc(SCCCC(=O)c2ccc(F)cc2)s1`, 7.95% (inactive).
Next, `Nc1nnc(SCCCC(=O)c2ccc(Br)cc2)s1`: 0.26% (inactive); `Cc1c(C(=O)O/N=C(\N)c2ccccn2)cccc1[N+](=O)[O-]`: -0.03% (inactive).
In the case of `Cc1c(C(=O)Nc2cccc3cccnc23)oc2ccccc12`, the inhibition was -1.97% (inactive).
Consider `NC(=O)c1ccc(Oc2cccc3cccnc23)c([N+](=O)[O-])c1`, for which the inhibition was 49.5% (inactive).
As for `O=[N+]([O-])c1ccccc1OCCOCCOc1cccc2cccnc12`, the figure is -5.36% (inactive); as for `COc1ccc(CSc2cccc3cccnc23)cc1[N+](=O)[O-]`, -0.94% (inactive).
Consider `CCc1nc2ccccc2c(C(=O)Oc2cccc3cccnc23)c1C`, for which the inhibition is 22.1% (inactive).
Turning to `COc1ccccc1NC(=O)N1CCN(c2ccc(F)cc2)CC1`, the inhibition is 4.69% (inactive).
Next, `COCCCNC(=S)N1CCC(NC(=O)c2ccco2)CC1`: 0.03% (inactive); `CCCCOC(=O)N/N=C/C=C/c1ccccc1`: 5.74% (inactive); `COc1ccc2[nH]cc(CCNC(=S)NC3CCCC3)c2c1`: 4.31% (inactive).
With `NNC(=O)c1ccc(Cn2cc(Br)cn2)o1`, the inhibition was -4.47% (inactive).
Take `CCn1cnc2cc(NCc3cccs3)ccc21`: the inhibition was 3.06% (inactive).
For `CN(C)C(CNC(=S)Nc1cccc(Cl)c1)c1ccccc1` (configuration not stated), the inhibition is 3.58% (inactive).
As for `Nc1cc2c(cc1C(=O)c1cccc(Br)c1)OCCO2`, the figure is 4.56% (inactive); as for `Cc1ccc(NS(=O)(=O)c2cc(C(=O)Nc3cccc(N(C)S(C)(=O)=O)c3)ccc2C)c(C)c1`, 8.69% (inactive).
In the case of `Cc1ccc(NS(=O)(=O)c2cc(NC(=O)c3cc4c(s3)CCCC4)ccc2C)c(C)c1`, the inhibition was 6.18% (inactive).
As for `COc1ccc(NC(=O)c2cccc(S(=O)(=O)Nc3ccc(Br)cc3)c2)cn1`, the inhibition was 7.12% (inactive).
Turning to `O=C(Nc1cccc(S(=O)(=O)Nc2ccc(Cl)cc2)c1)c1ccc[n+]([O-])c1`, the inhibition is 8.19% (inactive).
As to `CS(=O)(=O)N1CCCC(C(=O)NCCN2CCC(Cc3ccccc3)CC2)C1` (configuration not stated), the inhibition was 3.9% (inactive).
Turning to `CCN(CC)C(=O)C(=O)c1ccn(-c2c(C)csc2C(=O)OC)c1`, the inhibition is 10.3% (inactive).
As for `COc1cccc(/C=C(\C#N)C(=O)NC2CCS(=O)(=O)C2)c1` (configuration not stated), the figure is -1.08% (inactive).
Turning to `Brc1ccc(C2C3=C(Nc4ncnn42)c2ccccc2OC3c2ccncc2)cc1` (configuration not stated), the inhibition is 3.46% (inactive).
For `Fc1ccc(C2C3=C(Nc4ncnn42)c2ccccc2OC3c2ccncc2)cc1` (configuration not stated), the inhibition is 1.81% (inactive).
As for `Cc1ccc(C2c3c(oc4ccccc4c3=O)C(=O)N2c2nncs2)cc1` (configuration not stated), the inhibition is -7.54% (inactive).
For the molecule `COc1ccc(CCNC(=O)c2cc(-c3ccccc3OC)on2)cc1OC`, the inhibition is -17.8% (inactive).
Take `COc1ccc(C(=O)O/N=C2\CCS(=O)(=O)c3sccc32)cc1`: the inhibition is -3.81% (inactive).
Take `O=S1(=O)CCC(=Nc2ccc(Cl)cc2)c2ccsc21`: the inhibition is 3.58% (inactive).
For the molecule `COc1ccc(Cl)cc1S(=O)(=O)Oc1ccc(NC(C)=O)cc1`, the inhibition was -3.14% (inactive).
Regarding `C=CCSc1nc(NC)c2sccc2n1`, the inhibition is 64.3% (inactive).
Regarding `C=CCNc1nc(SC)nc2ccsc12`, the inhibition is 19.7% (inactive).
As to `Cc1oc(C)c(C(=O)O)c1COc1ccc(C(=O)O)cc1`, the inhibition is -4.93% (inactive).
Regarding `CN(C)c1oc(COc2ccc(F)cc2)nc1C#N`, the inhibition was 0.53% (inactive).
For `COc1ccccc1NC(=O)COC(=O)[C@@H]1CCCN1C(=O)c1cccs1`, the inhibition is 2.35% (inactive).
Consider `COc1ccc(CCNC(=O)CSc2cn(Cc3ccccc3)c3ccccc23)cc1OC`, for which the inhibition was 0.69% (inactive).
Next, `CCOC(=O)CSc1nnc(-c2ccc(S(=O)(=O)N3CCOCC3)cc2)n1-c1ccccc1`: 14.9% (inactive); `CC1CCCCN1CC(=O)Nc1ccc(N2CCCCCC2)cc1` (configuration not stated): 7.03% (inactive); `O=C(CNCC1CCCCC1)Nc1ccc(N2CCCCC2)cc1`: 5.47% (inactive).
In the case of `O=[N+]([O-])c1ccc(Sc2nnnn2-c2ccccc2)c(Cl)c1`, the inhibition was -0.26% (inactive).
Take `O=[N+]([O-])c1ccc(Sc2ccccc2)nc1`: the inhibition was 1.27% (inactive).
Take `O=C(COC(=O)c1cncc(Br)c1)NC1CCCCC1`: the inhibition was 0.66% (inactive).
As for `Cn1cc(/C=N\NC(=O)C2COc3ccccc3O2)c2ccccc21` (configuration not stated), the figure is 11.9% (inactive); as for `c1cncc(-c2nc(-c3ccco3)cs2)c1`, 2.43% (inactive).
Consider `Cc1ccc(S(=O)(=O)NC(=O)Nc2cc(C)ccc2F)cc1`, for which the inhibition is -4.28% (inactive).
With `Cc1ccc(S(=O)(=O)Nc2nc(-c3ccc(F)cc3)cs2)cc1`, the inhibition was -5.33% (inactive).
Take `COc1ccccc1N1CCN(C(=O)c2ccc(CN3CCOCC3)cc2)CC1`: the inhibition was 4.65% (inactive).
With `c1ccc(-c2nc(-c3cccnc3)n[nH]2)cc1`, the inhibition is 4.63% (inactive).
In the case of `Nc1n[nH]c(-c2cccc([N+](=O)[O-])c2)n1`, the inhibition is 2.42% (inactive).
On to `CCCOc1cccc(C2/C(=C(/O)c3ccc(OC)cc3)C(=O)C(=O)N2CCN(C)C)c1` (configuration not stated), for which the inhibition is -1.44% (inactive).
Next, `Cc1ccc(NC(=S)NCCSc2ccc(Cl)cc2)c(C)c1`: 17.1% (inactive); `COc1cc(CNCc2ccccn2)ccc1OCc1ccccc1Cl`: 61% (inactive); `COc1cc(CNCc2ccccn2)ccc1OCc1c(Cl)cccc1Cl`: 56.6% (inactive).
For `COc1cc(CNCc2ccccn2)ccc1OCc1ccc(Cl)cc1`, the inhibition is 31.7% (inactive).
Regarding `COc1cc(CNCc2ccccn2)ccc1OCc1cccc(Cl)c1`, the inhibition was 28.4% (inactive).
In the case of `Cc1nnc(NC(=O)NCN2C(=O)C3C4C=CC(C4)C3C2=O)s1` (configuration not stated), the inhibition was -8.61% (inactive).
As to `CCN(CC)P(=O)(Oc1ccccc1)Oc1ccccc1`, the inhibition was 7.92% (inactive).
Next, `C#CCOCCOCCOCCNc1nc(N2CCN(C(=O)[C@H](C(C)C)n3cc(CCO)nn3)CC2)nc(N2CCN(C(=O)[C@H]([C@@H](C)CC)n3cc(CCCCN)nn3)CC2)n1`: 1.48% (inactive); `Cc1cccc2nc(-c3cccc(NC(=O)Cc4ccccc4)c3)cn12`: 10.1% (inactive); `c1cncc(CSc2nnc3ccc(-c4ccco4)nn23)c1`: -0.26% (inactive).
Regarding `Cc1ccc(NC(=O)CSc2nnnn2C)cc1S(=O)(=O)N(C)C`, the inhibition was -2.13% (inactive).
Turning to `O=C(CSc1ncn[nH]1)Nc1ccc([N+](=O)[O-])cc1Br`, the inhibition is 10.6% (inactive).
For `Nc1nc(SCC(=O)Nc2ccc(Br)cc2F)n[nH]1`, the inhibition is 0.13% (inactive).
In the case of `CN(C)CCCCOc1ccc(Br)cc1Cl`, the inhibition was 6.22% (inactive).
As to `CCCCOC(=O)CSc1nc(N)c(C#N)c(-c2ccc(OCC)cc2)c1C#N`, the inhibition was 57.9% (inactive).
With `CCOC(=O)CC(=O)CSc1nc(N)c(C#N)c(-c2ccc(F)cc2)c1C#N`, the inhibition was -2.96% (inactive).
Regarding `CC(=O)CSc1nc(N)c(C#N)c(-c2cccs2)c1C#N`, the inhibition was -7.14% (inactive).
As to `N#Cc1c(N)nc(SCC(=O)OCc2ccccc2)c(C#N)c1-c1ccco1`, the inhibition is 74% (inactive).
As for `CC(C)OC(=O)CSc1nc(N)c(C#N)c(-c2cccs2)c1C#N`, the figure is 40.9% (inactive); as for `CC(C)OC(=O)CSc1nc(N)c(C#N)c(-c2ccco2)c1C#N`, 53.1% (inactive).
`CCOC(=O)CC(=O)CSc1nc(N)c(C#N)c(-c2ccc(Cl)cc2)c1C#N`: the inhibition was -8.64% (inactive).
As to `CCCCOc1ccc(-c2c(C#N)c(N)nc(SCC(N)=O)c2C#N)cc1`, the inhibition is -5.04% (inactive).
Consider `Cc1ccc(-n2c(O)c(C=NCCN3CCOCC3)c(=O)[nH]c2=O)cc1`, for which the inhibition is 2.96% (inactive).
In the case of `CCCc1nnc(NC(=O)Nc2ccc(OC)cc2)s1`, the inhibition was -1.18% (inactive).
Next, `COc1ccc(S(=O)(=O)N2CCOCC2)cc1Cl`: 5.97% (inactive).
As to `Cc1ccc(N2C(=O)NC(=O)/C(=C/c3cnn(-c4ccc(C)cc4)c3)C2=O)cc1`, the inhibition was 79.9% (inactive).
With `CCCN1C(=O)c2cc(C(=O)Nc3ccc(OC)c(OC)c3)ccc2C1Nc1ccc(OC)c(OC)c1` (configuration not stated), the inhibition is 4.17% (inactive).
`CCn1cc(C(=O)N2CCCCC2)c2ccccc21`: the inhibition was -0.75% (inactive).
`Cn1c(=O)oc2cc(S(=O)(=O)N3CCC4(CC3)OCCO4)ccc21`: the inhibition is -6.19% (inactive).
Consider `O=C(CSc1nnc(-c2ccncc2)n1Cc1ccco1)OC1CCCCC1`, for which the inhibition was 0.38% (inactive).
As for `CCC(C)(C)n1nnnc1C(c1ccncc1)N1CCN(c2cccc(OC)c2)CC1` (configuration not stated), the figure is -11.7% (inactive).
Take `Cc1cc(NC(=O)CSc2nc(C(C)C)nc3sc(C)c(C)c23)no1`: the inhibition was -4.44% (inactive).
In the case of `Cc1cc(NC(=O)CSc2nc(C3CC3)nc3sc4c(c23)CCC(C)C4)no1` (configuration not stated), the inhibition is -2.86% (inactive).
On to `Cc1nc(SCC(=O)NCc2ccco2)c2c3c(sc2n1)CCCC3`, for which the inhibition was -8.98% (inactive).
As to `Cc1cc(NC(=O)CSc2nc(C(C)C)nc3c2c(=O)n(C)c(=O)n3C)no1`, the inhibition was -4.22% (inactive).
As for `COc1ccccc1/C=C/C(=O)NCC(=O)N/N=C/c1ccccc1[N+](=O)[O-]`, the figure is -1.7% (inactive).
As for `CN(C)S(=O)(=O)c1ccc(C(=O)OCC(=O)Nc2sc3c(c2C#N)CCCCC3)cc1`, the figure is -0.67% (inactive); as for `CC(C)(C)c1ccc(-c2noc(-c3ccc4c(c3)CCO4)n2)cc1`, 10.1% (inactive); as for `Nc1c(N(CCO)C(=O)COc2ccc(Cl)cc2)c(=O)[nH]c(=O)n1Cc1ccccc1`, -6.77% (inactive).
In the case of `Cc1ccc(Nc2nc(N)c([N+](=O)[O-])c(N3CCC(C)CC3)n2)cc1C`, the inhibition is 10.8% (inactive).
As for `O=c1cc(NCc2ccccc2)nc2ccccn12`, the inhibition is 4.08% (inactive).
As for `COc1ccc(NC(=O)CSc2ccccn2)cc1`, the figure is 7.31% (inactive).
For the molecule `COc1cccc(NC(=O)CSc2ccccn2)c1`, the inhibition was -1.36% (inactive).
Consider `Cn1ccnc1SCC(=O)Nc1ccc2ccccc2c1`, for which the inhibition was 11.1% (inactive).
As for `CC(=O)Nc1ccc(NC(=O)CSc2ccccn2)cc1`, the figure is 7.17% (inactive).
Consider `O=C(CSc1ccccn1)Nc1ccc(NC(=O)CSc2ccccn2)cc1`, for which the inhibition is -2.88% (inactive).
Take `O=C(CSc1ccccn1)Nc1ccc2c(c1)C(=O)c1ccccc1C2=O`: the inhibition was 2.78% (inactive).
As for `COc1ccc(NC(=O)CSc2ccccn2)cc1OC`, the figure is -4.19% (inactive).
With `O=C(CSc1ccccc1)Nc1ccncc1`, the inhibition was 0.82% (inactive).
